From article PMC5540273 (PLoS ONE, 2017)

Columns and labels:
Conditions in all cases: concentration: 1 μM, replicates: in singlicate; n = 1
[1] = tested on: T1, RSK1(Kin.Dom.2-C-terminal)
T1 construct: gene RPS6KA1

[2] = tested on: T2, RSK2(Kin.Dom.1-N-terminal)
T2 construct: gene RPS6KA3

[3] = tested on: T3, RSK2(Kin.Dom.2-C-terminal)
T3 construct: gene RPS6KA3

[4] = tested on: T4, RSK3(Kin.Dom.1-N-terminal)
T4 construct: gene RPS6KA2

[5] = tested on: T5, RSK3(Kin.Dom.2-C-terminal)
T5 construct: gene RPS6KA2

[6] = tested on: T6, RSK4(Kin.Dom.1-N-terminal)
T6 construct: gene RPS6KA6

[7] = tested on: T7, RSK4(Kin.Dom.2-C-terminal)
T7 construct: gene RPS6KA6

S6K1 = tested on: S6K1
SBK1 = tested on: SBK1
SGK2 = tested on: SGK2
SGK3 = tested on: SGK3
SGK = tested on: SGK
SIK2 = tested on: SIK2
SIK = tested on: SIK
SLK = tested on: SLK
SNARK = tested on: T8, SNARK
T8 construct: gene NUAK2

SNRK = tested on: SNRK
SRC = tested on: SRC
SRMS = tested on: SRMS
SRPK1 = tested on: SRPK1
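Further: KINOMEscan kinase panel screen.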

Structure (SMILES) | %Inh [1] | %Inh [2] | %Inh [3] | %Inh [4] | %Inh [5] | %Inh [6] | %Inh [7] | %Inh (S6K1) | %Inh (SBK1) | %Inh (SGK2) | %Inh (SGK3) | %Inh (SGK) | %Inh (SIK2) | %Inh (SIK) | %Inh (SLK) | %Inh (SNARK) | %Inh (SNRK) | %Inh (SRC) | %Inh (SRMS) | %Inh (SRPK1)
Cc1ccccc1-c1cc(-c2c[nH]nc2-c2ccccn2)ccn1 [GW680061] | 14% | 10% | 15% | 2% | 0% | 0% | 22% | 2% | 0% | 0% | 0% | 0% | 0% | 0% | 0% | 1% | 0% | 0% | 0% | 0%
Nc1ncnc2occ(-c3ccc4c(c3)CCN4C(=O)Cc3cc(F)ccc3F)c12 [GSK2645446] | 0% | 0% | 7% | 0% | 16% | 0% | 15% | 0% | 10% | 0% | 1% | 0% | 0% | 0% | 5% | 7% | 0% | 0% | 0% | 16%
Cc1ccc(-c2nc(Nc3ccncc3)c3ccccc3n2)s1 [GSK189015] | 18% | 7% | 21% | 3% | 12% | 0% | 28% | 0% | 4% | 4% | 47% | 5% | 16% | 0% | 9% | 74% | 3% | 13% | 3% | 38%
Cc1ccc(NC(=O)Nc2ccc(Cl)cc2)cc1-c1ccc(C(=O)Nc2ccncc2)cc1 [GSK1398472] | 0% | 2% | 6% | 15% | 0% | 0% | 20% | 8% | 19% | 8% | 13% | 0% | 11% | 20% | 12% | 0% | 0% | 8% | 0% | 0%
CNc1cc(-c2ccc3c(N)n[nH]c3c2)nc(N)n1 [GSK2224810] | 26% | 14% | 0% | 1% | 0% | 37% | 37% | 0% | 7% | 0% | 7% | 0% | 13% | 0% | 0% | 2% | 0% | 0% | 0% | 46%
COc1nccc(-c2c(-c3ccc(F)cc3)ncn2CCCN2CCOCC2)n1 [SB-282852] | 11% | 27% | 17% | 0% | 38% | 0% | 36% | 29% | 0% | 36% | 0% | 13% | 0% | 0% | 30% | 0% | 0% | 0% | 0% | 0%
COC(=O)c1cccc(NC(=O)NC2CCN(c3ccnc(Nc4ccc(OC)cc4)n3)C2)c1 (stereo not drawn) [GSK1379746] | 0% | 0% | 0% | 0% | 0% | 0% | 0% | 14% | 0% | 0% | 0% | 9% | 0% | 0% | 7% | 0% | 0% | 0% | 0% | 0%
COc1ccc(CSc2nnc(-c3ccc4nccn4c3)o2)cc1C(F)(F)F | 44% | 12% | 10% | 8% | 6% | 30% | 0% | 0% | 0% | 4% | 61% | 8% | 29% | 13% | 14% | 77% | 5% | 7% | 3% | 20%
Cc1ccc(NC(=O)Nc2ccc(Cl)c(C(F)(F)F)c2)cc1-c1ccc(C(=O)Nc2ccncc2)cc1 [GSK1398470] | 3% | 5% | 0% | 9% | 14% | 2% | 22% | 15% | 64% | 0% | 4% | 0% | 26% | 41% | 21% | 4% | 56% | 21% | 0% | 30%
COc1cc2ncnc(Nc3cccc(Br)c3)c2cc1OC.Cl [GI230329] | 11% | 11% | 5% | 0% | 0% | 0% | 15% | 0% | 16% | 2% | 0% | 22% | 0% | 0% | 65% | 3% | 23% | 20% | 21% | 34%
COc1ccc(CSc2nnc(-c3ccc4ncsc4c3)o2)cc1C(F)(F)F | 0% | 0% | 0% | 0% | 0% | 0% | 9% | 0% | 0% | 0% | 0% | 2% | 0% | 11% | 15% | 0% | 0% | 3% | 0% | 10%
COc1ccc(Nc2nccc(N3CCC(NC(=O)C(C)c4ccc(Cl)cc4)C3)n2)cc1 (stereo not drawn) [GSK1379735] | 0% | 5% | 7% | 14% | 0% | 0% | 7% | 2% | 0% | 11% | 0% | 10% | 13% | 0% | 33% | 0% | 48% | 0% | 2% | 39%
Nc1cccc(-c2ccc3c(N)n[nH]c3c2)n1 [GSK2192730] | 21% | 3% | 0% | 6% | 19% | 0% | 17% | 7% | 2% | 6% | 34% | 2% | 0% | 0% | 0% | 19% | 0% | 0% | 0% | 33%
CC(=O)c1c(C)c2cnc(Nc3ccc(N4CCNCC4)cn3)nc2n(C2CCCC2)c1=O | 0% | 0% | 0% | 0% | 0% | 0% | 1% | 0% | 0% | 0% | 5% | 0% | 10% | 0% | 0% | 0% | 8% | 0% | 0% | 32%
COc1ccc(Nc2nccc(N3CCC(NC(=O)C(C)c4ccc(Cl)cc4)CC3)n2)cc1 (stereo not drawn) [GSK1379812] | 0% | 21% | 99.4% | 5% | 3% | 0% | 0% | 0% | 6% | 0% | 0% | 0% | 0% | 54% | 28% | 0% | 0% | 10% | 0% | 10%
CCn1c(-c2c(N)noc2C)nc2cnccc21 [SB-737856] | 0% | 16% | 8% | 15% | 0% | 0% | 22% | 0% | 15% | 0% | 0% | 0% | 0% | 0% | 4% | 0% | 0% | 0% | 0% | 0%
COC(=O)c1cccc(NC(=O)NC2CCN(c3ccnc(Nc4ccc(F)cc4)n3)C2)c1 (stereo not drawn) [GSK1379725] | 0% | 5% | 0% | 3% | 0% | 0% | 0% | 0% | 17% | 0% | 0% | 0% | 0% | 2% | 0% | 0% | 0% | 0% | 0% | 23%
COc1ccc2cc(-c3nc(-c4ccccc4C(C)C)[nH]c3-c3ccncc3)ccc2c1 [SB-660566] | 0% | 3% | 18% | 19% | 0% | 25% | 11% | 8% | 2% | 0% | 0% | 0% | 0% | 0% | 78% | 0% | 0% | 0% | 0% | 7%
Cc1cccc2c(-c3ccncn3)c(-c3ccc(F)cc3)nn12 [GW515532] | 50% | 9% | 8% | 6% | 19% | 0% | 87% | 1% | 9% | 14% | 2% | 12% | 39% | 0% | 13% | 0% | 0% | 0% | 0% | 33%
Fc1ccc(-c2nc[nH]c2-c2ccncc2)cc1 [SB-217360] | 47% | 34% | 4% | 0% | 6% | 16% | 87% | 8% | 0% | 0% | 7% | 0% | 0% | 0% | 32% | 0% | 0% | 0% | 34% | 0%
COc1cccc(C2=C(Nc3cc(Cl)c(O)c(Cl)c3)C(=O)NC2=O)c1 [SB-390767] | 0% | 11% | 37% | 0% | 0% | 0% | 0% | 20% | 0% | 11% | 0% | 0% | 0% | 0% | 13% | 0% | 0% | 0% | 0% | 11%
